Screening data (PubChem)
This is a sample that favours compounds with a hit; in the whole collection about 8.7% have one here.
Vaccinia Venus: inhibitors of vaccinia virus (Venus reporter); Vaccinia virus Venus reporter expression, fluorescence; Potency, µM (top dose mostly 36.5 µM), without a hit: top-dose activity change, negative = inhibition, usual class: inhibitors; AID 720580; hit rate 0.46% among 330,000; calls by dose curve; tested in A549 cells; also: nearly all actives have a fitted effect of over 30% in size
Vaccinia mCherry: inhibitors of vaccinia virus infection (mCherry reporter signal) | Vaccinia virus mCherry reporter infection, fluorescence | Potency, µM (highest dose often 36.5 µM), for the others: at the top dose activity change, negative = inhibition, most hits filed as inhibitors | hit rate 0.63% among 310,000 | AID 720579; calls by dose curve; tested in A549 cells; also: nearly all actives have a fitted effect of over 35% in size
Pf growth 96h: inhibits malaria parasite growth, 96 h; P. falciparum luciferase reporter growth, 96 h; Potency, µM (doses to about 28.7 µM), without a hit: at the highest dose activity change, negative = inhibition, usual class: inhibitors; hit rate 6.9% among 320,000; AID 504834
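Cell-based qHTS: luciferase-tagged P. falciparum in erythrocytes (2% hematocrit, 0.05% parasitemia final) incubated with compounds for 96 hours, 37 C, 5% CO2; luciferase detection reagent then added and luminescence measured.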
Pf growth 48h: inhibits P. falciparum growth in the first generation, 48 h; P. falciparum luciferase growth in erythrocytes, 48 h; hit rate 5.9% among 310,000; Potency, µM (titrated, usually from 28.7 µM), for the others: at the top dose activity change, negative = inhibition, most hits filed as inhibitors
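Cell-based growth assay: transgenic P. falciparum expressing firefly luciferase, cultured in red cells within RPMI 1640 containing 0.5% w/v Albumax, 24 mM bicarbonate and gentamycin. A drop in luciferase activity indicates inhibition.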
AMA1-RON2 inh: AMA1-RON2 (P. falciparum) interaction inhibition; AlphaScreen AMA1-biotinylated RON2 peptide binding; Potency, µM (doses to about 58.2 µM), without a hit: at the top dose activity change, negative = inhibition, most hits filed as inhibitors; hit rate 0.2% among 360,000;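 also: 0% = vehicle wells and -100% = peptide control; nearly all actives have a fitted effect of over 45% in size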
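AMA1 (3D7) with his tag at 25 nM final met compounds first, then biotinylated RON2 peptide at 25 nM; detection used donor plus acceptor beads, 10 µg/mL apiece, read by AlphaScreen after 30 min at room temperature.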
Active calls of the source: *; i = inactive; ? = inconclusive; . = no result shown; [ ] = dose if it differs, or a comment. Unless noted, calls follow the shape of the dose curve; as a rule, active = well fitted curve in the direction sought with a large enough effect; inconclusive = small, poorly fitted or top-dose-only effect, or another doubt; inactive = no such curve, though single readings can be large; an effect the other way counts as inactive or inconclusive. Unless noted, % is scaled to controls: 0 for no effect and ±100 for the full control effect; potency is read from the fitted curve at half-maximal effect.

SMILES	Vaccinia Venus	Vaccinia mCherry	Pf growth 96h	Pf growth 48h	AMA1-RON2 inh
O=C(NC1CC(=O)N(c2ccc(F)cc2)C1)C(c1ccccc1)c1ccccc1 (stereo not given)	-3%	-11%	.	.	.
CSc1cccc(CN2CCN(CCc3ccccc3)C(CCO)C2)c1 (stereo not given)	2%	-2%	214%	?	-2%
CCOc1ccc(C(c2c(O)cc(C)n(Cc3ccco3)c2=O)N2CCN(c3ccccc3)CC2)cc1 (stereo not given)	-8%	-8%	.	.	.
CCc1cccc2c(-c3ccccc3)nc(SCC(=O)Nc3ccc(OC)cc3)nc12	4%	8%	.	.	.
CCOc1ccc2nc(N3CCCC(C(=O)Nc4ccc(OC)cc4)C3)sc2c1 (stereo not given)	-29%	-24%	.	.	.
COc1ccc(-c2csc3ncnc(N4CCN(c5ccccc5OC)CC4)c23)cc1	-3%	i	?	5.9µM*	?
COc1ccccc1-c1csc(NC(=O)c2cc(-c3cccs3)nc3ccccc23)n1	-14%	-19%	7.4µM*	?	0%
CCCN1C(=O)/C(=N\OCC(=O)NC23CC4CC(CC(C4)C2)C3)c2ccccc21	-8%	-7%	?	15µM*	-6%
COc1ccc(C2SCC(=O)N2c2nnc(C34CC5CC(CC(C5)C3)C4)s2)cc1 (stereo not given)	-4%	-12%	0%	0%	8%
COc1ccccc1CC(=O)NNC(=O)c1cccs1	-11%	-5%	0.26µM*	17%	0%
CC(O)(COc1ccccc1)c1ccc2c(c1)CN(Cc1cccc3ncccc13)CCO2 (stereo not given)	-4%	-19%	.	.	.
Cc1ccc(C(=O)NCc2ccco2)cc1S(=O)(=O)N1CCCCC1	-19%	i	2.3µM*	?	-2%
Oc1c(Br)cc(Br)cc1Oc1ccc(Br)cc1Br	.	.	15µM*	?	.
CN(C)c1ccc(/C=C/c2ccnc3ccc(-c4ccccc4)cc23)cc1	35%	37%	.	.	.
Nc1c(C(=O)NCc2ccco2)nnn1CC(=O)Nc1ccc2c(c1)OCO2	.	.	?	12µM*	-3%
O=[As](O)(O)c1ccc(N=Nc2ccc(O)cc2)cc1	-9%	i	2.9µM*	?	-6%
COc1ccc2c(c1)cc1c(=O)n(CC(=O)NCc3ccco3)nc(C)n12	8%	11%	.	.	.
Cc1ccc([N+](=O)[O-])cc1NC1OC(CO)C(O)C1O (stereo not given)	.	.	22%	13%	14%
c1ccc(-c2ccccc2OCCCCN2CCCCC2)cc1	-27%	?	18%	10µM*	7%
COC(=O)C(NC(=O)CCc1c(C)nc2ncnn2c1C)C(C)C (stereo not given)	.	.	13µM*	65%	0%
CCN(CC)CCN1c2ccccc2Sc2ccccc21	-24%	-15%	69%	?	-7%
c1ccc(C(c2ccccc2)N2CCN(Cc3nnnn3C3CCCC3)CC2)cc1	?	.	37%	?	-19%
CCOc1ccccc1NC(=O)CNC(=O)c1nn(-c2ccc(OC)c(OC)c2)c(=O)c2ccccc12	-11%	i	?	13µM*	-7%
Cn1c[n+](C)cc1-c1ccc(/C(N)=N/O)cc1	-17%	-17%	4.7µM*	?	4%
Cc1cc(Br)cc(C)c1OCC(=O)NNC(=O)c1cccs1	-6%	-12%	12µM*	-9%	69%
CCc1ccc(Nc2n[n+](-c3ccccc3)c(-c3ccc(OC)c(Br)c3)s2)cc1	-30%	i	4.7µM*	1%	42%
N#CC[n+]1cc(-c2ccc(Cl)cc2)n2c1CCC2	.	.	-8%	?	14%
Cc1ccc(NC(=O)Cn2c(=O)n(Cc3ccccc3)c(=O)c3sc4ccccc4c32)cc1	-9%[7.34 µM]	-8%[7.34 µM]	.	.	.
